Measurements reported in PubChem BioAssay (Tox21).
“And” between values parts separate entries of the source, which are not always exact repeats. Equal values may be shown once. Inconclusive results are not listed. The source made the active and inactive calls. Unless noted, the call rests on the fitted dose curve; in most records, active means well fitted curve in the direction sought with a large enough effect in the repeat runs; inconclusive means weak or mixed curves; inactive means no such curve, though single readings can be large; an effect the other way counts as inactive or inconclusive.

What was measured:
[1] = qHTS assay to identify small molecule agonists of H2AX - cell viability counter screen (AID 1224847; calls by dose curve; further: nearly all actives have a fitted effect of over 30% in size; further: potency means the concentration at half of the fitted maximal effect)
Outline: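 CHO-K1 wt, 1000 cells/well, o/n 37C; cpds 15 conc, 3 h 37C, 0.76% DMSO; CellTiter-Glo, 30 min RT, luminescence.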

[2] = qHTS assay to identify small molecule antagonists of the estrogen related receptor (ERR) signaling pathway from Tox21 library (AID 1224848); further: potency means the concentration at half of the fitted maximal effect; nearly all actives have a fitted effect of over 50% in size
Outline: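 Tox21 10K compounds in DMSO tested for ERR pathway antagonism in NTP's ERR cell line; 18 h, 37 C exposure; ONE-Glo luminescence.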

[3] = qHTS RealTime-Glo MT Cell Viability Assay in HEK293 cells - 8 hour (AID 1224887); further: nearly all actives have a fitted effect of over 50% in size; further: potency means the concentration at half of the fitted maximal effect
Outline: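 Luminescence, which tracks viable cell number through reduction of the prosubstrate to a NanoLuc substrate, was read over continuous 37 C culture. Cells (600/well) were premixed with reagent and rested 5 h before 23 nL of compound in DMSO was pinned.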

[4] = biological target: Estrogen receptor (Homo sapiens) (UniProt P03372); assay: qHTS assay to identify small molecule antagonists of the estrogen receptor alpha (ER-alpha) signaling pathway using the BG1 cell line in the presence of 0.1 nM 17-beta-estradiol (AID 1259244); further: nearly all actives have a fitted effect of over 50% in size; further: potency means the concentration at half of the fitted maximal effect
Outline: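 Luciferase luminescence (ONE-Glo, 30 min at room temperature) was read after 22 hr at 37C exposure to compounds plus 17beta-estradiol at 0.1 nM final. Cells were VM7Luc4E2 with endogenous ER-alpha and an ERE-driven luciferase, pre-cultured 5 days in hormone-depleted medium.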

[5] = qHTS assay to identify small molecule agonists of the estrogen receptor beta (ER-beta) signaling pathway - cell viability counter screen (AID 1259380); further: nearly all actives have a fitted effect of over 30% in size; further: potency means the concentration at half of the fitted maximal effect
Outline: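 Cell viability counter screen: CellTiter-Glo luminescence (30 min, room temperature) measured in the same wells as the beta-lactamase readout, after 16 hr compound exposure at 37C of ER-beta-bla HEK293T cells in 2% charcoal-stripped FBS medium.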

[6] = biological target: Progesterone receptor (Homo sapiens) (UniProt P06401); assay: qHTS assay to identify small molecule agonists of the progesterone receptor (PR) signaling pathway (AID 1346784; calls by dose curve; further: on the % scale 0 is the no-effect control and ±100 the full control effect; nearly all actives have a fitted effect of over 30% in size)
Outline: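 HEK 293T PR-UAS-bla reporter cells, 2% charcoal-stripped FBS; 6 hr settle at 37C/5% CO2, compound (DMSO) 16 hr, LiveBLAzer B/G FRET substrate 2 hr RT, fluorescence intensity read.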

[7] = qHTS assay to identify small molecule antagonists of the progesterone receptor (PR) signaling pathway - cell viability counter screen (AID 1346798); further: nearly all actives have a fitted effect of over 50% in size; further: potency means the concentration at half of the fitted maximal effect; on activity change, negative = cytotoxicity: series mostly up to about 92 µM; on the % scale 0 is the no-effect control and ±100 the full control effect
Outline: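 Luminescence readout (CellTiter-Glo, 30 min, RT) of viability in PR-UAS-bla HEK293T cells exposed to compound and R5020 agonist for 16 hr at 37C, 5% CO2; run in the same wells as the beta-lactamase reporter read.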

[8] = Human pregnane X receptor (PXR) small molecule agonists, qHTS cell viability counter screen (AID 1346977); further: nearly all actives have a fitted effect of over 50% in size; further: potency means the concentration at half of the fitted maximal effect
Outline: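 Fluorescence read-out (CellTiter-Fluor) of viability in PXR-Luc HepG2 cells, multiplexed with the luciferase agonist read. Compounds in DMSO added after 5hr plating; 24hr total exposure at 37C, 5% CO2.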

[9] = qHTS assay for small molecule agonists of the p53 signaling pathway (AID 651631; calls by dose curve; further: nearly all actives have a fitted effect of over 15% in size; further: potency means the concentration at half of the fitted maximal effect; on activation: on the % scale 0 is the no-effect control and ±100 the full control effect)
Outline: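 p53RE-bla HCT-116 cells; compounds 16 h, 37 °C; LiveBLAzer B/G FRET substrate 2 h RT; fluorescence intensity read-out, qHTS format.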

[10] = qHTS assay for small molecules that induce genotoxicity in human embryonic kidney cells expressing luciferase-tagged ATAD5 - cell viability (AID 651634; calls by dose curve; further: nearly all actives have a fitted effect of over 25% in size; further: potency means the concentration at half of the fitted maximal effect)
Outline: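 Cytotoxicity counter-readout: after 15.5 hr compound treatment at 37C, live-cell protease activity in ATAD5-luciferase HEK293T cells measured by CellTiter-Fluor fluorescence, 30 min development at 37C.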

[11] = qHTS assay to test for compound auto fluorescence at 460 nm (blue) in HEK293 cell free culture (AID 720681); further: on the % scale 0 is the no-effect control and ±100 the full control effect
Outline: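 Test compounds were pinned into cell-free culture medium (DMEM with 10% FBS) and fluorescence was read directly at Ex/Em 405/460 nm. Signals were expressed as fluorescence equivalents of triamterene, with DMSO vehicle as control.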

[12] = qHTS assay to test for compound auto fluorescence at 590 nm (red) in HEK293 cell free culture (AID 720683); further: on the % scale 0 is the no-effect control and ±100 the full control effect
Outline: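 Tox21 10K library compounds were pinned into cell-free DMEM with 10% FBS and fluorescence was read at excitation 540 nm. Activity is expressed as Rose Bengal sodium equivalency.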

[13] = qHTS assay for identifying genotoxic compounds that show differential cytotoxicity against isogenic chicken DT40 cell lines with known DNA damage response pathways - wild type cell line (AID 743012); further: nearly all actives have a fitted effect of over 60% in size; further: potency means the concentration at half of the fitted maximal effect
Outline: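 Viability by ATP luminescence (CellTiter-Glo, 30 min RT) after 40 h compound treatment at 37 C/5% CO2, using 300 parental DNA repair-proficient DT40 cells per well.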

[14] = qHTS assay to identify small molecule antagonists of the androgen receptor (AR) signaling pathway using the MDA cell line - cell viability counter screen (AID 743041; further: nearly all actives have a fitted effect of over 45% in size; further: potency means the concentration at half of the fitted maximal effect)
Outline: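 In this qHTS counter assay, fluorescence intensity after CellTiter-Fluor addition indicated viability of MDA-kb2 AR-luc cells given compounds and R1881 for 16 h at 37C.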

[15] = qHTS assay to identify small molecule antagonists of the thyroid receptor (TR) signaling pathway (AID 743065); further: potency means the concentration at half of the fitted maximal effect; nearly all actives have a fitted effect of over 55% in size
Outline: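 GH3.TRE-Luc rat pituitary cells carrying two TR response elements driving luciferase were plated for 4 h, given compound plus 1 nM T3 (final), and incubated 23.5 h at 37 C. ONE-Glo luminescence measured reporter inhibition; CellTiter-Fluor fluorescence tracked cytotoxicity.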

[16] = qHTS assay to identify small molecule that activate the aryl hydrocarbon receptor (AhR) signaling pathway - cell viability counter screen (AID 743086); further: nearly all actives have a fitted effect of over 45% in size; further: potency means the concentration at half of the fitted maximal effect
Outline: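 HepG2-AhR-luc (HG2L7.5c1) cells, 4000/well, were preincubated 5 h at 37C, exposed to compound in qHTS format for 24 hr at 37C, then given CellTiter-Fluor for 30 min; viability was read as fluorescence in the reporter wells.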

[17] = qHTS assay to identify small molecule antagonists of the estrogen related receptor signaling pathway with the pleiotropic PPARgamma coactivator (PGC) from Tox21 10K library (AID 1224841; call rule not given here; further: potency means the concentration at half of the fitted maximal effect)
Outline: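 Luminescence (One-Glo, 30 min at room temperature) after 18 h compound treatment at 37 C of PGC/ERR reporter cells plated at 2,000 cells/well and settled 6 h beforehand.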

[18] = biological target: Cytochrome P450 2D6 (Homo sapiens) (UniProt P10635); assay: Cytochrome P450 Family 2 Subfamily D Member 6 (CYP2D6) small molecule antagonists: luciferase reporter qHTS assay (AID 1671196); further: nearly all actives have a fitted effect of over 50% in size; further: potency means the concentration at half of the fitted maximal effect
Outline: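 CYP2D6 activity was followed as luminescence from its luciferin product after a 1 h NADPH-driven reaction at room temperature. Enzyme-substrate mix and compound were pre-incubated for 10 min, and the signal was read 20 min after adding detection reagent.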

[19] = qHTS assay to identify aromatase inhibitors - cell viability counter screen (AID 743084);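 further: cells stimulated with testosterone during compound exposure; nearly all actives have a fitted effect of over 55% in size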; further: potency means the concentration at half of the fitted maximal effect
[20] = qHTS assay to identify small molecule antagonists of the estrogen receptor alpha (ER-alpha) signaling pathway using the BG1 cell line - cell viability counter screen (AID 743081);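 further: compound given together with 17beta-estradiol as the ER stimulus; series mostly up to about 70 µM; on the % scale 0 is the no-effect control and ±100 the full control effect; nearly all actives have a fitted effect of over 45% in size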

Cytochrome P450 2D6 (Homo sapiens), sequence (P10635 whole entry, looked up): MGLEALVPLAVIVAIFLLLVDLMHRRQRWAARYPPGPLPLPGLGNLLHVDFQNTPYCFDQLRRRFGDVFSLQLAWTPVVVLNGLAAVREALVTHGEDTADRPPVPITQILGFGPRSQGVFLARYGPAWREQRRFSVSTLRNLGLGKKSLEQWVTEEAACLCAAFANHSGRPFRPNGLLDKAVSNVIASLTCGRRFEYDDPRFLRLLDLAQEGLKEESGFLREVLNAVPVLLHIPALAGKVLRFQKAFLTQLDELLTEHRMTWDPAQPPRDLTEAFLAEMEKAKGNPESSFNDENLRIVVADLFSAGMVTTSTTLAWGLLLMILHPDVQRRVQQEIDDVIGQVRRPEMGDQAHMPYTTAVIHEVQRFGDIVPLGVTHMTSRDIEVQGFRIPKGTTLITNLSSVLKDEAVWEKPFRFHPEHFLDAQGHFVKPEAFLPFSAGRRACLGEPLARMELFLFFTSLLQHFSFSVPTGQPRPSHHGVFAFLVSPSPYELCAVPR
Estrogen receptor (Homo sapiens), sequence (P03372 whole entry, looked up): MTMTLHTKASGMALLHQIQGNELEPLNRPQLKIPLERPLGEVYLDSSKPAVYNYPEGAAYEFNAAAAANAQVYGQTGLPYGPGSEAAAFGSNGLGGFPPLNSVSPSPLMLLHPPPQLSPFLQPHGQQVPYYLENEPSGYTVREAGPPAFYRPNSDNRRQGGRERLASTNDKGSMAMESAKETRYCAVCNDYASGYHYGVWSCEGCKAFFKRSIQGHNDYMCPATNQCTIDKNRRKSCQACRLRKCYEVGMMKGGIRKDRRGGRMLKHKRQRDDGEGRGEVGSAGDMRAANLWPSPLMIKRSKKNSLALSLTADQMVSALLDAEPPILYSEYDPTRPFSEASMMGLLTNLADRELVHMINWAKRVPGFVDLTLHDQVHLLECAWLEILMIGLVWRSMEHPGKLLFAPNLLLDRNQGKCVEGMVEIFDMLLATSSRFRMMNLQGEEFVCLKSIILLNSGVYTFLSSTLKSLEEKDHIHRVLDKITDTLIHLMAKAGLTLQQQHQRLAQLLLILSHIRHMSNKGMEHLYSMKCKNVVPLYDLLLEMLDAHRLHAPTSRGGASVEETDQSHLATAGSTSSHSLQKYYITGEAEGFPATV
Progesterone receptor (Homo sapiens), sequence (P06401 whole entry, looked up): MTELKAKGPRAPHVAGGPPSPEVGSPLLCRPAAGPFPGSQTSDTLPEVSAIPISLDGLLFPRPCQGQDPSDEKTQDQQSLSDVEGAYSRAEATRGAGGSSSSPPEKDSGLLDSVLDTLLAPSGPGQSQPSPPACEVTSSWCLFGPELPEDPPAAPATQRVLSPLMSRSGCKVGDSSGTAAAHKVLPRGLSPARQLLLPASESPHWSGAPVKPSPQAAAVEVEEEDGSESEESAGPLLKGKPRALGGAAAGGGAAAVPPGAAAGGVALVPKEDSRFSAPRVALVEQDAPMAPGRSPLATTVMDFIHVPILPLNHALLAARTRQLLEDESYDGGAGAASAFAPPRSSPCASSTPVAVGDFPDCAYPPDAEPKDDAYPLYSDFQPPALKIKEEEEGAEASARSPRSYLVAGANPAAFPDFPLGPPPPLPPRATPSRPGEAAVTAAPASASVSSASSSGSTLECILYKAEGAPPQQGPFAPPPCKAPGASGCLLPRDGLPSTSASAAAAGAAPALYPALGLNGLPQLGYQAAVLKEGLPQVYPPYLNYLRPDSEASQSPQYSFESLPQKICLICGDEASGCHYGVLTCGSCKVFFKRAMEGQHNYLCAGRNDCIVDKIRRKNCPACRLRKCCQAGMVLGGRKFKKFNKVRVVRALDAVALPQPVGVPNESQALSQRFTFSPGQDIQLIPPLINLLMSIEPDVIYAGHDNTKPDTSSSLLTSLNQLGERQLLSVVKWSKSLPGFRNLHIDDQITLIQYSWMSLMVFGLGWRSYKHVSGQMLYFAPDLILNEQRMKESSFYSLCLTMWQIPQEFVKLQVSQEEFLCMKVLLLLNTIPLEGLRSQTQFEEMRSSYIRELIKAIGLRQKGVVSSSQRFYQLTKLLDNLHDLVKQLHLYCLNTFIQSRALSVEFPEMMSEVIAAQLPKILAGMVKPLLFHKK

O=S(=O)(C(Cl)(Cl)Cl)C(Cl)(Cl)Cl
inactive: outcome [6] | Potency [7]
active: Potency [1] 89.8 µM | Potency [2] 54.5 µM | Potency [3] 15.5 µM | Potency [4] 27.3 µM | Potency [5] 21.7 µM | Potency [8] 61.1 µM

CCc1cccc(CC)c1N
inactive: Potency [9]

Nc1ccc([N+](=O)[O-])cc1
active: Potency [10] 54.5 µM | Potency [13] 13.7 µM | Potency [14] 30.6 µM | Potency [15] 61.1 µM | Potency [16] 40.9 µM | Potency [1] 101 µM | Potency [2] 7.7 µM | Potency [3] 21.9 µM | Potency [5] 27.3 µM | Potency [7] 8.63 µM | Potency [8] 34.4 µM | Potency [18] 50.2 µM
inactive: Potency [11] | outcome [12] | Potency [17]

CO/C=C(/C(=O)OC)c1ccccc1Oc1cc(Oc2ccccc2C#N)ncn1
active: Potency [10] 7.31 µM | Potency [13] 0.0731 µM | Potency [14] 21.7 µM | Potency [15] 0.411 µM | Potency [19] 58.1 µM | Potency [16] 37.6 µM | Potency [17] 16.4 µM | Potency [1] 0.678 µM | Potency [2] 2.06 µM | Potency [4] 5.18 µM | Potency [5] 51.8 µM | Potency [7] 51.8 µM | Potency [8] 6.52 µM | Potency [18] 43.1 µM
inactive: Potency [11]

Cc1c(N)cccc1[N+](=O)[O-]
inactive: Potency [9]

Cc1ccc2nc3sc(=O)sc3nc2c1
inactive: activity change, negative = cytotoxicity [1] 0.633% [at 31.6 µM] | activity change, negative = cytotoxicity [3] 4.11% [at 15.8 µM] | activity change, negative = inhibition [4] -0.302% [at 19 µM] | activation [6] 0.875% [at 19 µM] | activity change, negative = cytotoxicity [7] -19.3% [at 18.9 µM] | activity change, negative = cytotoxicity [8] -12.4% [at 19 µM] | activity change, negative = inhibition [18] 1.42% [at 23.6 µM]

O=C1C(I)=CC(=C(c2cc(I)c(O)c(I)c2)c2ccccc2C(=O)O)C=C1I
active: Potency [15] 29.8 µM and 23.7 µM | Potency [5] 9.44 µM
inactive: Potency [11] | outcome [12] | Potency [13] | Potency [14] | Potency [20] | Potency [19] | Potency [16] | Potency [3] | Potency [4] | outcome [6] | Potency [8] | Potency [18]

Cc1nnc2n1-c1sc(CCc3ccc(CC(C)C)cc3)cc1C(c1ccccc1Cl)=NC2C (centres undefined)
active: Potency [13] 11.9 µM | Potency [15] 11.9 µM | Potency [17] 10.6 µM | Potency [2] 9.44 µM | Potency [3] 21.3 µM | Potency [4] 29.8 µM | Potency [5] 29.8 µM
inactive: Potency [11] | outcome [12] | Potency [19] | Potency [16]

Cc1cc(C(C)(C)c2ccc(O)c(C)c2)ccc1O
active: Potency [9] 13 µM | Potency [17] 9.23 µM | Potency [1] 108 µM | Potency [2] 26 µM | Potency [3] 23.4 µM | Potency [5] 29.2 µM | Potency [8] 20.7 µM | Potency [18] 30.2 µM
inactive: Potency [11] | outcome [12] | Potency [13] | Potency [14] | Potency [20] | outcome [6]

CCCCC(CC)COC(=O)c1ccc(C(=O)OCC(CC)CCCC)cc1 (centres undefined)
inactive: Potency [9]

O=C1OC(=O)c2c(Cl)c(Cl)c(Cl)c(Cl)c21
inactive: Potency [9]

ClC(Cl)=C(c1ccc(Cl)cc1)c1ccccc1Cl
inactive: Potency [4] | outcome [6] | Potency [7] | Potency [18]

C[C@]12CC[C@@H](O)C[C@@H]1CC[C@@H]1[C@@H]2CC[C@]2(C)C(=O)CC[C@@H]12
active: Potency [1] 101 µM | Potency [5] 27.3 µM | Potency [7] 48.6 µM
inactive: outcome [6] | Potency [8]

COc1ccc(C(c2ccc(OC)cc2)C(Cl)(Cl)Cl)cc1
active: Potency [9] 30.6 µM | Potency [13] 19.2 µM | Potency [15] 24.2 µM | Potency [17] 8.58 µM | Potency [1] 50.2 µM | Potency [2] 30.5 µM | Potency [18] 44.5 µM
inactive: Potency [10] | Potency [11] | outcome [12] | Potency [20] | Potency [16]

OC(Cc1ccccc1Cl)(Cn1[nH]cnc1=S)C1(Cl)CC1 (centres undefined)
inactive: Potency [7] | Potency [8]

Nc1ccc(Cl)cc1[N+](=O)[O-]
inactive: Potency [9]

O=C(c1ccccc1)C(Cl)Cl
active: Potency [17] 68.6 µM
inactive: Potency [4] | Potency [5] | Potency [7]

Cc1ccc(N(SC(F)(Cl)Cl)S(=O)(=O)N(C)C)cc1
inactive: Potency [11] | outcome [12]
active: Potency [9] 6.11 µM | Potency [13] 0.122 µM | Potency [14] 54.5 µM | Potency [15] 2.17 µM | Potency [19] 34.4 µM | Potency [16] 48.6 µM | Potency [17] 24.3 µM | Potency [1] 89.8 µM | Potency [2] 24.3 µM | Potency [3] 12.3 µM | Potency [5] 54.5 µM | Potency [8] 43.3 µM

OCC(c1ccc(Cl)cc1)c1ccc(Cl)cc1
active: Potency [13] 13.7 µM | Potency [15] 61.1 µM | Potency [1] 89.8 µM | Potency [3] 34.7 µM | Potency [5] 54.5 µM
inactive: Potency [10] | Potency [11] | outcome [12] | Potency [20] | Potency [16] | Potency [18]

CC(c1ccccc1)(c1ccc(O)cc1)c1ccc(O)cc1
inactive: Potency [4]
active: Potency [17] 34.4 µM | Potency [2] 61.1 µM | Potency [5] 54.5 µM

Oc1c(I)cc(I)cc1I
inactive: Potency [3] | outcome [6] | Potency [7]
active: Potency [17] 61.1 µM
